GAA glycogen = inhibitors or activators of human alpha-glucosidase glycogen cleavage | AID 2100 | recombinant GAA, glycogen substrate, Amplex Red glucose oxidase fluorescence | hit rate 0.38% among 300,000 | P10253 | Potency, µM (top dose mostly 76.4 µM), without a hit: top-dose activity change, negative = inhibition, most hits filed as inhibitors;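 note: potency is the fitted concentration of half-maximal effect; 0% = full enzyme reaction and -100% = no-enzyme basal signal; the screen sought inhibitors and activators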
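qHTS, 1536-well; enzyme 4 nM final; cpd up to 77 uM; substrate bovine liver glycogen 30 ug; 50 mM citrate/phosphate pH 5.0, 0.01% Tween-20; 37 C, 40 min; Amplex Red detection 45 min RT; Hill fit → AC50.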
GAA inh = blocks human lysosomal alpha-glucosidase; purified human GAA, 4-MU-alpha-glucoside fluorescence; hit rate 0.005% among 200,000; P10253; Potency, µM (titrated, usually from 76.9 µM), for the others: at the highest dose activity change, negative = inhibition, hits mostly inhibitors;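 note: potency is the fitted concentration of half-maximal effect; plate controls were uninhibited enzyme wells for no effect and no-enzyme background for full effect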
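AC50 values come from Hill fits of compound titrations (up to 77 uM) against 4 nM human enzyme. Substrate 4-methylumbelliferyl-alpha-D-pyranoside at 400 uM, pH 5.0 citrate buffer, 20 min room temperature; fluorescence Ex 365/Em 440 after alkaline stop.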
aGlu spleen mod = inhibitors or activators of human alpha-glucosidase in spleen homogenate; P10253; human spleen homogenate, 4-MU-alpha-glucoside fluorescence; Potency, µM (series often up to 79.9 µM), without a hit: at the highest dose activity change, negative = inhibition, hits mostly inhibitors; hit rate 0.006% among 240,000; AID 2112;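 note: potency is the fitted concentration of half-maximal effect; 0% = enzyme with vehicle and -100% = no enzyme basal signal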
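AC50 values come from Hill-equation fits of concentration-response data, normalized to no-enzyme and full-activity controls. Enzyme source: 1 ug human spleen homogenate; 1 mM fluorogenic 4-MU glucoside, pH 5.0 citrate buffer, 37 C, 40 min.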
GLA inh pH 4.5 = inhibitors of human alpha-galactosidase A at pH 4.5; P06280; purified enzyme, 4-MU-alpha-Gal fluorescence, pH 4.5; activity change, negative = inhibition, % at 105 µM; 230,000 tested, under 10 active;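 note: 0% = full activity with enzyme and -100% = basal without enzyme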
aGal spleen mod = inhibitors or activators of human alpha-galactosidase in spleen homogenate; P06280; human spleen homogenate, 4MU-alpha-Gal fluorescence, 40 min; Potency, µM (series often up to 80 µM), for the others: top-dose activity change, negative = inhibition, actives largely listed as inhibitors; hit rate 0.008% among 240,000;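 note: potency is the fitted concentration of half-maximal effect; 0% = enzyme with vehicle and -100% = no enzyme basal signal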
Target sequence (P06280 32-429 limits assumed): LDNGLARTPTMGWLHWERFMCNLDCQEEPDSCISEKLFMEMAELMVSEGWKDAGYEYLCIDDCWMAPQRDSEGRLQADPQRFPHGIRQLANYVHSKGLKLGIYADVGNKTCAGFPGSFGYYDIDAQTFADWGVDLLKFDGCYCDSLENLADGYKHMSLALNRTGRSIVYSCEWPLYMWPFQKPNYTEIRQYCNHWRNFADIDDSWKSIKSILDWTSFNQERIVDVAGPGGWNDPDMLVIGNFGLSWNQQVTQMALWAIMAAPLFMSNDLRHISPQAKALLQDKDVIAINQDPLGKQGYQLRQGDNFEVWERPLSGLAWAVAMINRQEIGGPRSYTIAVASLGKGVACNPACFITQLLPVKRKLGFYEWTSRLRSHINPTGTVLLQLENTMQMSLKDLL
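Spleen homogenate 1 ug + cpd (titration) + 4-MU-alpha-D-galactopyranoside 1 mM; 37C 40 min; 50 mM citrate/phosphate pH 5.0, 0.01% Tween-20; stop pH 10; fluorescence 365/440; AC50 via Hill.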
Starred values were filed as active, the others as inactive; ? = inconclusive; · = no result shown; [ ] = another dose, or the depositor's remark. A selection: hits, their analogues and other compounds. The true share with any hit is near 0.4%. Calls come from the whole dose curve; as a rule, active = well fitted curve in the direction sought with a large enough effect; inconclusive = small, poorly fitted or top-dose-only effect, or another doubt; inactive = no such curve, though single readings can be large; an effect the other way counts as inactive or inconclusive.

SMILES	GAA glycogen	GAA inh	aGlu spleen mod	GLA inh pH 4.5	aGal spleen mod
N#Cc1c(/N=C/c2cc3ccccc3s2)sc2c1CCC2	-14%	-7%	0%	8	4%
Cc1nc2cc(-c3cccc(F)c3)nn2c(C)c1CCC(=O)Nc1ccccc1C(N)=O	-3%[76.3 µM]	·	·	·	·
Cc1c(N=CC=Nc2c(C)n(C)n(-c3ccccc3)c2=O)c(=O)n(-c2ccccc2)n1C	-25%	1%	-3%	8	16%
C[C@@H]1CC[C@H]2[C@H](C)[C@H]3CC[C@H]4C5[C@@H](O)CC6=CC(=O)CC[C@]6(C)[C@H]5C[C@H]4C3C(=O)N2C1 (some centres undefined)	·	·	0%	1	7%
Cc1cc(Nc2ccccc2)n(CCO)n1	28µM*	-8%	4%	13	3%
Cc1ccc(NC(=O)CSc2nc(-c3ccco3)cc(C(F)(F)F)n2)cc1	4%[76.3 µM]	·	·	·	·
CNC(=S)NNc1nc(N2CCOCC2)nc(N2CCOCC2)n1	7.9µM*	-5%	7%	-24	-1%
CCn1nc(C)cc1Nc1ccccc1	14µM*	-11%	-5%	-8	3%
O=C1c2c(O)cc(O)cc2O[C@H](c2ccc(O)c(O)c2)[C@@H]1O	3.2µM*	-6%[15.4 µM]	-4%	6	-12%
Cc1c(NC(=O)CN2CCN(c3ccc(O)cc3)CC2)c(=O)n(-c2ccccc2)n1C	4µM*	2%	6%	-19	0%
O=C(/C=C/c1ccc(O)c(O)c1)OC1C(O)CC(OC(=O)/C=C/c2ccc(O)c(O)c2)(C(=O)O)CC1O (centres undefined)	1.8µM*	-10%	-2%	-14	-12%
CCOc1ccc(N(C(=O)c2ccc(Cl)cc2)S(=O)(=O)c2ccc3c(c2)n(C)c(=O)n3C)cc1	11%[76.3 µM]	·	·	·	·
Cc1nc2nc(CNC(=O)OC(C)(C)C)nn2c(C)c1CCC(=O)NCc1ccccc1Cl	18%[76.3 µM]	·	·	·	·
O=C(O)CNC(=O)c1ccc([N+](=O)[O-])cc1	·	·	-4%	·	-2%
N#Cc1c(/N=C/c2ccco2)sc2c1CCC2	22µM*	-10%	4%	-3	-16%
Cc1ccc(N2C(=O)C(Cl)=C(Nc3c(C)n(C)n(-c4ccccc4)c3=O)C2=O)cc1	25µM*	-5%	-9%	1	-20%
O=C(CSc1c2c(nc3ccccc13)CCC2)Nc1ccc(F)cc1F	16%[76.3 µM]	·	·	·	·
CCOc1cc(C2C3=C(CCCC3=O)N(C)C3=C2C(=O)CCC3)cc(Cl)c1O	?	-4%	0%	2	-1%
CCOC(=O)N1CCc2c(sc(N)c2C#N)C1	?	·	-2%	6	-2%
COc1cc(/C=N/NC(=O)C2(O)c3ccccc3-c3ccccc32)ccc1O	?	-3%	-3%	-10	-5%
CCOC(=O)OCC1OC(C#Cc2ccccc2)C=CC1OC(=O)OCC (centres undefined)	·	·	4%[17.4 µM]	·	-3%[17.5 µM]
CC1OC(OCC2OC(Oc3c(-c4ccc(O)cc4)oc4cc(O)cc(O)c4c3=O)C(O)C(O)C2O)C(O)C(O)C1O (centres undefined)	?	·	-1%	-3	-11%
O=C1CC(N(O)c2ccccc2)C(=O)N1c1cc(Cl)cc(Cl)c1 (centres undefined)	22µM*	-9%	1%	0	1%
CC1C(=O)NN=C1C(=O)N/N=C\C(Br)=C\c1ccccc1 (centres undefined)	25µM*	6%	-2%	0	-10%
CC(=O)N1CCN(c2ccc(NCc3ccccc3)cc2)CC1	14µM*	-3%	-10%	-8	-2%
SMILES	GAA glycogen	GAA inh	aGlu spleen mod	GLA inh pH 4.5	aGal spleen mod
CCc1ccc(-n2c(SCc3nc(-c4cc(OC)ccc4OC)no3)nnc2-c2ccccc2)cc1	-18%[76.3 µM]	·	·	·	·
Cc1cccc(N2C(=O)C(Cl)=C(Nc3c(C)n(C)n(-c4ccccc4)c3=O)C2=O)c1C	?	1%	-11%	-8	-26%
O=c1c(O[C@@H]2O[C@H](CO)[C@H](O)[C@H](O)[C@H]2O)c(-c2ccc(O)c(O)c2)oc2cc(O)cc(O)c12	6.3µM*	-6%[15.4 µM]	?	-9	?
CN(C)CCNc1c(N)c(=O)oc2ccccc12	-1%	11%	5%	5	6%
Cc1ccccc1-c1ccc(C=Nc2c(C)n(C)n(-c3ccccc3)c2=O)o1	16µM*	-11%	4%	-3	3%
CCOC(=O)Cn1cnc2c(nnn2-c2ccc(F)cc2)c1=O	50µM*	·	·	·	·
C=CCC(C)(O)c1ccc(OC)cc1 (centres undefined)	·	·	2%	-4	0%
CC(C)c1ccc(Nc2c(-c3ccccn3)nc3ccccn23)cc1	5.6µM*	·	·	·	·
O=C(Nc1c(Cl)cccc1Cl)c1cc(-c2cccc(O)c2)on1	-9%[76.3 µM]	·	·	·	·
CCOC(=O)c1c(/N=C/c2ccc(C)cc2O)sc2c1CCC2	14µM*	2%	0%	-4	2%
O=C(NCc1ccccc1)C(c1ccncc1)N(C(=O)c1ccccn1)c1ccccc1 (centres undefined)	11µM*	·	·	·	·
CC1=NNC(=O)C1CC(=O)N/N=C/C(Br)=C/c1ccccc1 (centres undefined)	?	·	12%	0	14%
O=c1cc(-c2ccc(C3CCCCC3)cc2)[nH][nH]1	16µM*	-3%	9%	0	14%
O=C(O)c1ccc(O)c(O)c1	5µM*	-13%	-10%	2	-15%
CC(=O)Nc1ccc(Nc2nc3c(S(=O)(=O)c4cccc(Cl)c4)nnn3c3ccsc23)cc1	15%[76.3 µM]	·	·	·	·
COc1ccc(NCc2ccc(OC)c(Cn3ccnc3)c2)c(OC)c1	7µM*	·	·	·	·
CCCCN(CC)CCOc1cccc2ccccc12	·	·	0%	·	-4%
COc1ccc(CNc2n[nH]c(NCc3ccc(OC)c(OC)c3)n2)cc1OC	22µM*	2%	3%	-1	-3%
CC1(C)OC(=O)C(=NNc2ccc(O)cc2)C(=O)O1	11µM*	-3%	-12%	2	-7%
CCNC(=S)NNc1nc(N2CCOCC2)nc(N2CCOCC2)n1	?	4%	-1%	4	0%
O=C(NNc1nc2c(F)cc(F)cc2s1)C1=COCCO1	4.4µM*	1%	13%	-7	6%
CCN(CC)c1cc(Cl)c2nonc2c1N	?	·	-2%	-10	7%
Cc1cc(NS(=O)(=O)c2ccccc2)c(C)c(Cl)c1O	45µM*	-1%	8%	0	0%
CCC(=O)Nc1sc2c(c1C#N)CCC2	8%	2%	1%	8	5%
CCc1ccc(C(=O)c2cn(CC(=O)Nc3ccc4c(c3)OCO4)c3ccc(OC)cc3c2=O)cc1	5%[76.3 µM]	·	·	·	·
CC(C)CC(=O)NC(NC(=S)Nc1sc2c(c1C#N)CCCC2)C(Cl)(Cl)Cl (centres undefined)	28µM*	-8%	1%	-9	13%
c1ccc(-c2nc3ccccn3c2NCc2ccc3c(c2)OCO3)cc1	25µM*	8%	6%	-28	12%
Oc1ccc(N2CCN(C(c3cccs3)c3nnnn3CCc3ccccc3)CC2)cc1 (centres undefined)	28µM*	-5%	-3%	-2	-2%

Assay outcomes (PubChem)
